Here are results for 25 compounds from PubChem BioAssay AID1347071 (National Center for Advancing Translational Sciences (NCATS), 2019).

Among all 410,000 compounds or so, about 260 (0.063%) were called active. Where a call stands in place of a potency, no number is given. About 2% were inconclusive and are not listed. Calls follow the shape of the dose curve; as a rule, active = well fitted activation curve with a large enough effect; inconclusive = small, poorly fitted or top-dose-only effect; inactive = no such curve, though single readings can be large or run the other way. The sample as a whole holds a higher share of actives than the screen did.

This assay can be described thus: qHTS for compounds that reverse cellular toxicity of Amyloid beta (A-beta) peptide in yeast: Primary Screen. Also: nearly all actives have a fitted effect of over 55% in size. Conditions: yeast expressing A-beta42, growth rescue, OD600, 48 h; series mostly up to 46.1 µM. Summed up:
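Yeast A-beta toxicity model in growth medium with pinned compounds, 48 h at 30 C; growth read as absorbance at 600 nm. Normalized to FeCl3/clioquinol equimolar mix (positive) and DMSO (negative).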
On the technique in general: In qHTS, concentration-response curves come from the screen itself.
For `COCCN(Cc1ccco1)C(=O)Cn1ncc2c([nH]c3ccccc32)c1=O`, the Potency result is “inactive”.

With `O=C(CNS(=O)(=O)c1cccs1)N1CCN(c2ccccc2Cl)CC1`, the Potency result is “inactive”.

Regarding `Cc1ccc([C@H]2N[C@]3(CCCN(Cc4ccccc4)C3=O)[C@H]3C(=O)N(Cc4ccccc4)C(=O)[C@@H]23)cc1`, the Potency result was “inactive”.

As to `Cc1cc2nn(-c3ccc(Cl)cc3)nc2cc1NC(=O)C(C)C`, the Potency entry was “inactive”.

For `CC(=O)N1CCCc2ccc(NS(=O)(=O)c3ccc(F)cc3F)cc21`, the Potency entry was “inactive”.

For the compound `COc1ccc(S(=O)(=O)c2cn(C)c3cc(N4CCCCC4)c(F)cc3c2=O)cc1`, the Potency result was “inactive”.

Turning to `CCOCCc1nn2c(=O)cc(COC(=O)CNC(=O)c3ccc(C(C)(C)C)cc3)nc2s1`, the Potency entry is “inactive”.

Take `Cc1ccccc1-n1c(=O)c2ccccc2n(Cc2ccc(F)cc2)c1=O`: the Potency result was “inactive”.

Take `CCOc1ccccc1C(=O)Nc1ccc(S(=O)(=O)N2CCCCC2c2cccnc2)cc1` (stereo not given): the Potency result is “inactive”.

For the compound `Cc1cccc(N(C)C(=O)CS(=O)(=O)c2cccc3nsnc23)c1`, the Potency result is “inactive”.

For `N#Cc1nc(/C=C/c2ccc(F)cc2)oc1NC1CCCCC1`, the Potency entry is “inactive”.

Take `COC(=O)c1ccc(C2C(C(=O)Nc3ccccc3)=C(C)Nc3nc4ccccc4n32)cc1` (stereo not given): the Potency result is “inactive”.

Consider `O=C(CCn1ccc2cc(S(=O)(=O)N3CCCC3)ccc21)NCc1cccc(Cl)c1`, for which the Potency result was “inactive”.

For the compound `Cc1cccc(OCCSc2nc3ccccc3n2CC(=O)N2CCCCC2)c1C`, the Potency entry is “inactive”.

For the compound `CCn1c2c(c(=O)n3ncc(C(=O)N4CCN(c5ccccc5)CC4)c13)CN(Cc1ccc(OC)cc1)CC2`, the Potency entry is “inactive”.

Regarding `COc1ccc(-c2cccc(NS(=O)(=O)c3cc(C)c(OC)c(C)c3C)c2)nn1`, the Potency entry is “inactive”.

As to `O=C(Nc1c(C(=O)N2CCN(c3ccc(F)cc3)CC2)oc2ccccc12)c1ccco1`, the Potency entry was “inactive”.

Consider `Cc1ccc(N(CC(=O)NCc2ccc(Cl)cc2)S(=O)(=O)N(C)C)cc1`, for which the Potency entry was “inactive”.

As for `Cc1cccc(-n2ccnc2SCC(=O)Nc2cccc3ccccc23)c1C`, the Potency result is “inactive”.

Turning to `CCOC(=O)C1CCN(C(=O)CSc2c3c(nc4ccc(Cl)cc24)CCCC3)CC1`, the Potency entry is “inactive”.

As to `O=C(/C=C/c1ccccc1)N1CCN(Cc2cc(=O)n3nc(-c4ccccc4F)sc3n2)CC1`, the Potency entry is “inactive”.

On to `COc1cc2c(cc1OC)C(COc1ccc(F)cc1)N(C(=O)c1ccccc1F)CC2` (stereo not given), for which the Potency entry is “inactive”.

Regarding `Cc1c(NC(=O)C(C)(C)C)cccc1-c1nc2ccccc2s1`, the Potency entry is “inactive”.

Take `COc1cc(OC)c(NC(=O)N2CC3CCCN3c3ccccc32)cc1Cl` (stereo not given): the Potency result is “inactive”.

As for `O=C(CSc1oc(-c2ccccc2)nc1S(=O)(=O)c1ccc(Br)cc1)NC1CCCCC1`, the Potency entry is “inactive”.
